This is a sample that favours compounds with a hit; in the whole collection about 4.1% have one here.
DAX1 inh-1 = inhibitors of DAX1 repression of SF-1 activated StAR promoter; HEK293T StAR-luciferase reporter, SF-1/DAX-1 repression relief; inhibition, % at 6.8 µM; actives 1.1% (n = 370,000); AID 652010;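 active means inhibition above the mean over all tested compounds plus 3 SD, cut at about 3.6% in these data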;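 further: 0% = DAX-1 cells with DMSO and 100% = cells lacking DAX-1 with DMSO; higher inhibition means more luminescence from relief of DAX-1 repression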
hgDAF-12 ag = agonists of H. glycines DAF-12 nuclear receptor. activation, % at 6.8 µM. actives 1.8% (n = 370,000). HEK293 GAL4-hgDAF12 UAS-luciferase reporter, agonist luminescence; normalized to butyrate control;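 active means activation above a cutoff set at the mean of all screened compounds plus 3 SD, cut at about 10% in these data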;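 further: 0% = DMSO wells and 100% = sodium butyrate wells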
hcDAF-12 act = activators of H. contortus DAF-12 nuclear receptor | HEK293 hcDAF-12 lit1-tk-luc reporter, luminescence; 0% DMSO, 100% Δ7-dafachronic acid | activation, % at 6.8 µM | actives 1.4% (n = 370,000);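 active means activation above the mean of all tested compounds plus 3 SD, cut at about 5.5% in these data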;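 further: 100% = response to 3 µM Δ7-dafachronic acid high control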
ssDAF-12 act = activators of S. stercoralis DAF-12 nuclear receptor; HEK293 ssDAF-12/GRIP1 lit1-tk-luc reporter, luminescence; % of 3 µM dafachronic acid response; activation, % at 6.8 µM; actives 1% (n = 370,000); AID 652126;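 active means activation above the mean over all tested compounds plus 3 SD, cut at about 0.9% in these data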;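 further: 0% = DMSO-only wells and 100% = 3 µM delta7-dafachronic acid wells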
DAX1 inh-2 = inhibitors of human orphan nuclear receptor DAX1 (NR0B1) | HEK293 Gal4-DAX1 luciferase reporter, luminescence | inhibition, % at 6.75 µM | actives 0.99% (n = 340,000) | AID 504766;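 active means inhibition above the mean over all tested compounds plus 3 SD, cut at about 4.2% in these data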;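 further: 0% = DAX1-transfected cells with DMSO and 100% = empty-vector control cells with DMSO; inhibition shows as a rise in luminescence from relieved DAX1 repression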
Target sequence (P51843 207-470 limits assumed): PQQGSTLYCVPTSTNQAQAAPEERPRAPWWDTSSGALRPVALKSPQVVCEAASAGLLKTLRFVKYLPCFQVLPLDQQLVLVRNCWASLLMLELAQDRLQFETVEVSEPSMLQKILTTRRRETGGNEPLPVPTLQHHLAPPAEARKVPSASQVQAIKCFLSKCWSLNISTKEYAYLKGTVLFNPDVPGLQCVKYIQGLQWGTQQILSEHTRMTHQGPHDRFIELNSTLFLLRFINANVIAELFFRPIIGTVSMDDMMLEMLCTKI
* hit, by the source's call.

How did O=C(CCSc1ccccc1)N1CCN(c2ccccc2)CC1 do in these assays?
DAX1 inh-1: 3; hgDAF-12 ag: 12*; hcDAF-12 act: 2; ssDAF-12 act: 0; DAX1 inh-2: 3

How did C[C@@H](c1ccccc1)N1C[C@@H](COCc2ccccc2)Oc2cc(N3CCC[C@H]3C(N)=O)ccc2S1(=O)=O do in these assays?
DAX1 inh-1: 1; hgDAF-12 ag: 3; hcDAF-12 act: 1; ssDAF-12 act: 4.2*

Results for CC(=O)c1ccc(-c2nnc(CCC(=O)N(C)Cc3cccc4cnccc34)o2)s1 ?
DAX1 inh-1: -1; hgDAF-12 ag: -1; hcDAF-12 act: -1; ssDAF-12 act: -1; DAX1 inh-2: 1

Results for O=C(Nc1nc2c(s1)CCCC2)c1ccc(Br)s1 ?
DAX1 inh-1: 1; hgDAF-12 ag: 10; hcDAF-12 act: 6.2*; ssDAF-12 act: -1; DAX1 inh-2: 1

What do the screens show for `Cn1nccc1C(=O)N/N=C/c1cccnc1`?
DAX1 inh-1: 0; hgDAF-12 ag: 2; hcDAF-12 act: 2; ssDAF-12 act: 0; DAX1 inh-2: 4.3*

Results for COC(=O)[C@]12C[C@H](CC(=O)NCc3cccc(C(F)(F)F)c3)C(=O)N(CCC3=CCCCC3)C1=C[C@H](C1CCCC1)O[C@@H]2C ?
DAX1 inh-1: -1; hgDAF-12 ag: 1; hcDAF-12 act: -2; ssDAF-12 act: -1

How did FC(F)(F)c1nnc(N2CCN(c3ccc(Cl)cc3)CC2)s1 do in these assays?
DAX1 inh-1: 0; hgDAF-12 ag: 0; hcDAF-12 act: -3; ssDAF-12 act: -2; DAX1 inh-2: 5.2*

Results for Cc1nc(Nc2ccccc2)c2oc3ccc(Cl)cc3c2n1 ?
DAX1 inh-1: 0; hgDAF-12 ag: 4; hcDAF-12 act: 0; ssDAF-12 act: -1; DAX1 inh-2: 0

What do the screens show for `O/N=C1\CC/C(=N\O)c2nn(-c3ccccc3Cl)nc21`?
DAX1 inh-1: -1; hgDAF-12 ag: 1; hcDAF-12 act: 0; ssDAF-12 act: -2; DAX1 inh-2: 0

What do the screens show for `NC1=NC(=O)/C(=C\c2cc([N+](=O)[O-])ccc2Cl)S1`?
DAX1 inh-1: 0; hgDAF-12 ag: -5; hcDAF-12 act: -1; ssDAF-12 act: -1; DAX1 inh-2: -2

What do the screens show for `Cc1ccc(OCc2cc(C(=O)NCCc3cccnc3)no2)cc1C`?
DAX1 inh-1: -1; hgDAF-12 ag: 1; hcDAF-12 act: 0; ssDAF-12 act: -1; DAX1 inh-2: 0

How did O=C(O)Cc1sc(Nc2cccc3ccccc23)nc1-c1ccccc1 do in these assays?
DAX1 inh-1: 4.3*; hgDAF-12 ag: -2; hcDAF-12 act: 1; ssDAF-12 act: 0; DAX1 inh-2: 0

What do the screens show for `COCCn1c(SCC(=O)N2CC(=O)Nc3ccccc32)nc2ccccc2c1=O`?
DAX1 inh-1: 0; hgDAF-12 ag: 1; hcDAF-12 act: 0; ssDAF-12 act: -1; DAX1 inh-2: -1

What do the screens show for `CN(C(=O)Cn1cc(C(F)(F)F)cc(Cl)c1=O)C1CCS(=O)(=O)C1` (stereo unspecified)?
DAX1 inh-1: 2; hgDAF-12 ag: 4; hcDAF-12 act: -2; ssDAF-12 act: -1; DAX1 inh-2: -1

Results for Cc1cc(C(=O)CSc2nnnn2C)c(C)n1C1CC1 ?
DAX1 inh-1: 1; hgDAF-12 ag: 12*; hcDAF-12 act: 2; ssDAF-12 act: -1; DAX1 inh-2: 2

Results for OCCCn1c(C2CCCN2c2nc(-c3ccc(Cl)cc3)cs2)nc2cc(Cl)c(N3CCCCC3)cc21 (stereo unspecified) ?
DAX1 inh-1: 0; hgDAF-12 ag: 3; hcDAF-12 act: -1; ssDAF-12 act: -1; DAX1 inh-2: 5.3*

How did CCC(c1nnc(SCC(=O)Nc2ccc(NC(C)=O)cc2)n1Cc1ccccc1)N(C)C (stereo unspecified) do in these assays?
DAX1 inh-1: -1; hgDAF-12 ag: 2; hcDAF-12 act: 1; ssDAF-12 act: -1; DAX1 inh-2: 1

What do the screens show for `Cn1cc(C(=O)N/N=C/C2=C(N3CCOCC3)C(=C/c3ccc([N+](=O)[O-])cc3)/CC2)ccc1=O`?
DAX1 inh-1: 0; hgDAF-12 ag: 12*; hcDAF-12 act: 0; ssDAF-12 act: -1; DAX1 inh-2: -1

Results for Cc1c(C(=O)N2CCN(C(=O)c3ccccc3)CC2)oc2ccc(F)cc12 ?
DAX1 inh-1: 0; hgDAF-12 ag: 2; hcDAF-12 act: 0; ssDAF-12 act: -1; DAX1 inh-2: 0

What do the screens show for `COc1ccc(C2c3cc(OC)c(OC)cc3CCN2C(=O)c2ccccc2Br)cc1OC` (stereo unspecified)?
DAX1 inh-1: 0; hgDAF-12 ag: -1; hcDAF-12 act: -1; ssDAF-12 act: -2; DAX1 inh-2: 2

What do the screens show for `O=Cc1ccc2cccnc2n1`?
DAX1 inh-1: 0; hgDAF-12 ag: 1; hcDAF-12 act: 6.1*; ssDAF-12 act: 2.0*; DAX1 inh-2: 1

What do the screens show for `O=C1CCC[C@H]2C[C@H](NCc3ccc(Cl)cc3)CC[C@]23CCCN13`?
hgDAF-12 ag: -2; hcDAF-12 act: 0; ssDAF-12 act: -1

What do the screens show for `CC(=O)C(=Cc1ccccc1)c1ccccc1`?
DAX1 inh-1: -1; hgDAF-12 ag: 0; hcDAF-12 act: 0; ssDAF-12 act: 0

Results for O=C(Nc1cccc(S(=O)(=O)NC2=NCCCCC2)c1)c1ccc(Cl)cc1 ?
DAX1 inh-1: -7; hgDAF-12 ag: -5; hcDAF-12 act: -4; ssDAF-12 act: -2; DAX1 inh-2: -2

Results for CC(C)Cn1cnc2c1c(=O)[nH]c(=O)n2Cc1ccccc1 ?
DAX1 inh-1: 0; hgDAF-12 ag: 3; hcDAF-12 act: -1; ssDAF-12 act: -1; DAX1 inh-2: 1

What do the screens show for `CCCC(C)NC(=O)COC(=O)c1cccc(NS(C)(=O)=O)c1` (stereo unspecified)?
DAX1 inh-1: 0; hgDAF-12 ag: 2; hcDAF-12 act: -1; ssDAF-12 act: 0; DAX1 inh-2: 4.6*

What do the screens show for `N#Cc1ccc(CC(C(=O)O)N2Cc3ccccc3C2=O)cc1` (stereo unspecified)?
DAX1 inh-1: 0; hgDAF-12 ag: 1; hcDAF-12 act: 0; ssDAF-12 act: -1; DAX1 inh-2: 1

Results for COc1cc2c(OC(C)=O)c3c(c(-c4ccc5c(c4)OCO5)c2cc1OC)C(=O)OC3 ?
DAX1 inh-1: 1; hgDAF-12 ag: -7; hcDAF-12 act: -1; ssDAF-12 act: -1; DAX1 inh-2: 1

What do the screens show for `CCOC(=O)c1c(CN2CCC(C)CC2)n(C)c2cc(Br)c(OC)cc12`?
DAX1 inh-1: 0; hgDAF-12 ag: -2; hcDAF-12 act: 1; ssDAF-12 act: -1; DAX1 inh-2: 4.9*

How did CCCCn1c(N)c(N(CC(C)C)C(=O)c2ccc(S(=O)(=O)N(CC)c3ccccc3)cc2)c(=O)[nH]c1=O do in these assays?
DAX1 inh-1: 0; hgDAF-12 ag: -2; hcDAF-12 act: 1; ssDAF-12 act: 1.4*; DAX1 inh-2: 1

Results for COC(=O)[C@]1(CNC(C)=O)CC(=O)N(C)[C@@H]1c1ccccc1 ?
DAX1 inh-1: 0; hgDAF-12 ag: -2; hcDAF-12 act: 0; ssDAF-12 act: -2

Bioassay records deposited in PubChem BioAssay by The Scripps Research Institute Molecular Screening Center.
